Peg3 promoter – Peg3 promoter-driven luciferase inhibitors, primary screen, cell-based, HeLa, luciferase luminescence. 360,000 tested, 1.7% active. HeLa PEG-Prom luciferase reporter, overnight. inhibition, % at 20 µM;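 active = inhibition of at least 50% at 20 µM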
Shn3 inh set2 – reduction of Shn3 3'UTR firefly luciferase signal, primary screen, Schnurri-3 inhibitor project, cell-based, Clone20 osteoblasts, set 2. Clone20 osteoblast Shn3 3'UTR firefly luciferase, 24 h. inhibition, % at 12.5 µM. 360,000 tested, 0.52% active;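 active = mean inhibition of at least 75% with every replicate also reaching 75%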
KKLEB tox – cytotoxicity in KKLEB CF airway cells, primary screen, cytotoxicity control for CF NF-kB inhibitor project, cell-based, uHTS, fluorescence assay plates. AID 602141, 2011. activity change (cytotoxicity), % at 5 µM. 360,000 tested, 0.36% active. KKLEB CF airway cells viability, ATPlite luminescence, overnight; hits give low values; cells stimulated with P. aeruginosa culture filtrate;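 active = corrected activity change at or below -50% at 5 µM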
TRPM1 prom inh – inhibitors of MITF-dependent TRPM1 promoter reporter, primary screen, cell-based, SK-MEL-5, single point, luciferase; inhibition, % at 12.5 µM; SK-MEL-5 TRPM1 promoter luciferase, 24 h; 330,000 tested, 0.83% active; AID 488899, 2010;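 active = mean inhibition across replicates of 60% or more, whatever share of single replicates reaches that level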
CF NFkB inh – inhibitors of PAF-induced NF-kB signaling, primary screen, cell-based, GFP fluorescence, uHTS. KKLEB NF-kB-GFP reporter, GFP fluorescence overnight. inhibition, % at 5 µM. 360,000 tested, 0.86% active. AID 588850, 2011;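 active = at least 50% inhibition at 5 µM, scaled per plate between neutral and stimulator controls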;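 note: PAF is a Pseudomonas aeruginosa culture filtrate used as stimulus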
HIF-2a inh – HIF-2a reporter inhibitors, primary screen, luminescence, 786-0 RCC cells; 786-0 RCC cells HIF-2a reporter, luciferase luminescence, overnight; inhibition, % at 18.8 µM; 360,000 tested, 0.72% active; AID 624352, 2012;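 active = inhibition of the luminescence signal of 40% or more relative to plate controls, in a single-dose primary screen at 18.75 µM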
CF NFkB inh conf – inhibitors of PAF-induced NF-kB signaling, retest, confirmation, cell-based, GFP fluorescence, single concentration; shares compounds with CF NFkB inh; KKLEB CF airway cells, overnight; inhibition, % at 5 µM; 1,300 tested, 64% active; AID 602472, 2012; in the data active = inhibition above about 40%;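 note: stimulus PAF is a Pseudomonas aeruginosa filtrate and not platelet activating factor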
Numbers stand for hits; . = inactive; / = no result given. A selection: hits, their analogues and other compounds. The true share with any hit is near 2.8%.

SMILES | Peg3 promoter | Shn3 inh set2 | KKLEB tox | TRPM1 prom inh | CF NFkB inh | HIF-2a inh | CF NFkB inh conf
O=C(Cn1ccc(=O)[nH]c1=O)Nc1ccc(O)c([N+](=O)[O-])c1 | . | . | . | . | . | . | /
CC1(O)CC(c2ccc(Cl)cc2)=NN1C(=O)c1ccc(Cl)cc1 (stereo not drawn) | . | . | . | . | 58 | . | 76
O=C(Nc1cccc(Cl)c1)Nc1ccc(Br)cc1F | . | . | . | . | 59 | . | .
O=c1[nH]c2ccccc2nc1/C=C/c1ccc(Cl)cc1 | . | . | . | . | . | . | /
CCN(CC)c1ncnc2ccc(Br)cc12 | . | . | . | . | 70.6 | . | 40.2
Cc1ccccc1S(=O)(=O)Cc1ccc(C(=O)N2CCN(c3cccc(C)c3C)CC2)o1 | 69.9 | . | . | . | 68.2 | . | 63.4
COc1ccc(C(=O)NC(=S)NNC(=O)c2cnccn2)cc1 | . | . | . | . | . | . | /
CC1C=CC(C)C(C(=O)c2ccccc2)C1C(=O)c1ccccc1 (stereo not drawn) | . | . | . | / | . | . | /
CC(=O)C1(O)C(C)CC2C3CC(F)C4(O)CC(O)CCC4(C)C3CCC21C (stereo not drawn) | . | . | . | . | . | . | /
C[C@@H]1CN([C@@H](C)CO)C(=O)c2ccccc2-c2ccccc2CO[C@@H]1CN(C)S(=O)(=O)c1ccc(C(F)(F)F)cc1 | . | . | . | / | . | . | /
O=C(Nc1cccc(Cl)c1)Nc1cc(S(=O)(=O)N2CCCCC2)ccc1Cl | 66 | . | . | 80 | 50 | . | 75
Cc1ccsc1C(C(=O)NC(C)(C)C)N(C(=O)c1csnn1)c1ccccc1 (stereo not drawn) | . | . | . | / | . | . | /
O=C(Nc1ccccc1Cl)c1ccc2c(=O)n3c(nc2c1)CCC3 | . | . | . | . | . | . | /
CCN(c1ccccc1)c1nc(C#N)nc(N(CC)c2ccccc2)n1 | . | . | . | . | 52 | . | .
COc1ccc2cc(C(N)=O)c(=Nc3ccc(C)cc3)oc2c1 | . | . | . | . | 62.9 | . | 95.9
Cc1ccc(N(C)C(=O)c2cc(S(=O)(=O)N3CCCCC3)c[nH]2)cc1 | . | . | . | . | 50 | . | 56
FC(F)Sc1ccc(NC(=S)NCC2CCCCC2)cc1 | . | . | . | . | 50.0 | . | 61.0
C#CCn1c(=NC(=O)c2cc(Cl)sc2Cl)sc2cc(S(N)(=O)=O)ccc21 | . | . | . | . | . | . | /
Cc1nc2sc(C(N)=O)c(N)c2c(C)c1CC(=O)c1ccccc1 | . | . | . | . | 59 | . | 75
COc1ccccc1OCCn1c(SCC(=O)O)nc2ccccc21 | . | . | . | . | . | . | /
Cc1cn([C@H]2C[C@H](O)[C@@H](/C=C/C(=O)NCc3ccc4c(c3)OCO4)O2)c(=O)[nH]c1=O | . | . | . | / | . | . | /
COc1ccc(C(=O)N=c2sc3c(C)ccc(OC)c3n2C)cc1 | . | . | . | / | . | . | /
C[C@@H]1CN([C@H](C)CO)C(=O)c2cc(NC(=O)Nc3ccc(C(F)(F)F)cc3)ccc2O[C@H]1CN(C)S(=O)(=O)c1cccs1 | . | . | . | . | 57 | . | 81
C=C1C(=O)[C@]23C[C@H]1CC[C@H]2[C@]1(C)[C@@H](O)CC[C@@](C)(C(=O)O)[C@H]1C[C@@H]3O | . | . | . | / | 83.5 | . | 82.8
Cc1ccc(S(=O)(=O)N(C)C[C@@H]2Oc3ccc(NC(=O)CCC(F)(F)F)cc3CC(=O)N([C@@H](C)CO)C[C@@H]2C)cc1 | . | . | . | . | 53 | . | 43
SMILES | Peg3 promoter | Shn3 inh set2 | KKLEB tox | TRPM1 prom inh | CF NFkB inh | HIF-2a inh | CF NFkB inh conf
CCN(CC)CCN(C(=O)CCS(=O)(=O)c1ccccc1)c1nc2c(C)cc(C)cc2s1 | 57 | . | . | . | 73 | . | 70
Cc1cn(CC(=O)NCCN2CCOCC2)c(=O)[nH]c1=O | . | . | . | . | . | . | /
CC(=O)OCC(=O)C1(O)CCC2C3CC(C)C4=CC(=O)C=CC4(C)C3C(O)CC21C (stereo not drawn) | . | . | . | / | 65.4 | . | .
O=C1CC(=O)OC(c2ccc([N+](=O)[O-])cc2)O1 | 102.8 | 97.5 | . | / | 90.2 | 85.9 | 111.3
CC1CCc2c(sc3ncn(CC(=O)N=Nc4c(O)[nH]c5ccccc45)c(=O)c23)C1 (stereo not drawn) | . | . | . | . | . | . | /
Cc1cccc(N=c2oc3cc(O)ccc3cc2C(N)=O)c1 | . | . | . | . | 67.8 | . | 71.8
O=C(Nc1ccccc1N1CCCC1)c1ccc([N+](=O)[O-])o1 | . | . | . | . | . | . | /
O=C(/C=C/c1cccs1)Nc1cccc(NC(=O)/C=C/c2cccs2)n1 | . | . | . | . | 58 | . | 64
COC(=O)c1cc(NC(=O)Nc2cccc(Cl)c2)ccc1Cl | . | . | . | . | 50 | . | .
C=C1C(=O)[C@]23C[C@H]1CC[C@H]2[C@]1(C)[C@@H](OC(C)=O)CC[C@@](C)(C(=O)O)[C@H]1C[C@@H]3O | 92.7 | . | . | / | 92.5 | . | 92.6
O=C(c1ccccc1)C1OC1C(=O)c1ccccc1 (stereo not drawn) | . | . | . | . | 56.1 | . | 53.9
CN(CC(=O)Nc1ccccc1Cl)C(=O)COC(=O)c1nc(Cl)c(Cl)c(Cl)c1Cl | 104.6 | . | . | 73.5 | 87.0 | . | .
CCCCCCCCCc1nc2sc3c(c2c(=O)n1NC(=O)c1ccc([N+](=O)[O-])cc1)CC(C)(C)OC3 | . | . | . | . | 55.3 | . | 62.1
CC1(C(=O)NS(=O)(=O)c2ccccc2)CCN1C(=O)CC1CCCCC1 (stereo not drawn) | . | . | . | / | . | . | /
O=C(NCc1ccccc1)C1(CC2CC(c3ccccc3)=NO2)CCNCC1 (stereo not drawn) | . | . | . | . | . | . | /
CCc1ccc([C@@H]2CC(=O)[C@@H]3CN(S(=O)(=O)c4ccccc4C)[C@H](c4ccc(Cl)cc4)C[C@@H]3N2S(=O)(=O)c2ccc(C)cc2)cc1 | . | . | . | / | 51 | . | .
O=C(COC(=O)C1(c2ccc(F)cc2)CCCC1)NCc1ccco1 | . | . | . | . | . | . | /
